# In PubChem BioAssay (NCATS):
# Results filed as inconclusive are left out. Where a call stands in place of a potency, no number is given. Values without a mark were called inactive. Active and inactive are the calls of the source. The call rests on the fitted dose curve; in most records, active means well fitted inhibition curve with a large enough effect; inconclusive means small, poorly fitted or top-dose-only effect; inactive means flat fitted curve, though single readings scatter.
# Experiments:
# CRL-7250 = normal cell line; experiment: Cytotoxic Profiling of Annotated Libraries Using Quantitative High-Throughput Screening (AID 1296008); settings: Five cell lines viability, CellTiter-Glo ATP luminescence, 48-72 h; max response: hits give low values
# How it was run: (§1)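 Cytotoxicity was measured as CellTiter-Glo ATP luminescence, read after 10 min at room temperature. Compound treatment of the cells lasted 48 or 72 hr at 37 degrees Celsius in a qHTS format.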
# HEK293 = experiment: as above; settings: Five cell lines viability, CellTiter-Glo ATP luminescence, 48-72 h; max response: hits give low values
# How it was run: as §1
# HaCat = experiment: as above; settings: Five cell lines viability, CellTiter-Glo ATP luminescence, 48-72 h; max response: hits give low values
# How it was run: as §1
# FAB9 = experiment: qHTS profiling for inhibitors of Plasmodium falciparum proliferation (AID 504749); settings: P. falciparum in erythrocytes, SYBR Green DNA, 72 h; series mostly up to 28.7 µM
# How it was run: (§2)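 Infected RBCs, 0.3% parasitemia/2.5% Hct final; cpd 72 h, 37 C, 5% CO2; lysis buffer with saponin/triton/SYBR Green I, o/n RT dark; FI 485/535; norm. to artemisinin (0.29 uM) and DMSO.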
# GB4 = experiment: as above; settings: P. falciparum in erythrocytes, SYBR Green DNA, 72 h; series mostly up to 28.7 µM
# How it was run: as §2
# HB3 = experiment: as above; settings: P. falciparum in erythrocytes, SYBR Green DNA, 72 h; series mostly up to 28.7 µM
# How it was run: as §2
# ICS = experiment: as above; settings: P. falciparum in erythrocytes, SYBR Green DNA, 72 h; series mostly up to 28.7 µM
# How it was run: as §2
# JCK = experiment: as above; settings: P. falciparum in erythrocytes, SYBR Green DNA, 72 h; series mostly up to 28.7 µM
# How it was run: as §2
# N140 = experiment: as above; settings: P. falciparum in erythrocytes, SYBR Green DNA, 72 h; series mostly up to 28.7 µM
# How it was run: as §2
# P93_24 = experiment: as above; settings: P. falciparum in erythrocytes, SYBR Green DNA, 72 h; series mostly up to 28.7 µM
# How it was run: as §2
# P94_40 = experiment: as above; settings: P. falciparum in erythrocytes, SYBR Green DNA, 72 h; series mostly up to 28.7 µM
# How it was run: as §2
# PAD = experiment: as above; settings: P. falciparum in erythrocytes, SYBR Green DNA, 72 h; series mostly up to 28.7 µM
# How it was run: as §2
# PC15 = experiment: as above; settings: P. falciparum in erythrocytes, SYBR Green DNA, 72 h; series mostly up to 28.7 µM
# How it was run: as §2
# PC26 = experiment: as above; settings: P. falciparum in erythrocytes, SYBR Green DNA, 72 h; series mostly up to 28.7 µM
# How it was run: as §2
# PC49 = experiment: as above; settings: P. falciparum in erythrocytes, SYBR Green DNA, 72 h; series mostly up to 28.7 µM
# How it was run: as §2
# SC27B = experiment: as above; settings: P. falciparum in erythrocytes, SYBR Green DNA, 72 h; series mostly up to 28.7 µM
# How it was run: as §2
# TAB109 = experiment: as above; settings: P. falciparum in erythrocytes, SYBR Green DNA, 72 h; series mostly up to 28.7 µM
# How it was run: as §2
# TAB113 = experiment: as above; settings: P. falciparum in erythrocytes, SYBR Green DNA, 72 h; series mostly up to 28.7 µM
# How it was run: as §2
# TAB165 = experiment: as above; settings: P. falciparum in erythrocytes, SYBR Green DNA, 72 h; series mostly up to 28.7 µM
# How it was run: as §2
# W2 = experiment: as above; settings: P. falciparum in erythrocytes, SYBR Green DNA, 72 h; series mostly up to 28.7 µM
# How it was run: as §2
# Further: nearly all actives have a fitted effect of over 60% in size.
# Potency means the concentration at half of the fitted maximal effect.
smiles,measurement,setting,value
O=C1C(c2c(O)[nH]c3ccccc23)=Nc2ccccc21,outcome,CRL-7250,inactive
same,max response,HEK293,-1.42%
same,outcome,HaCat,inactive
N#CC(=C1Nc2ccccc2S1)c1ccnc(OCc2ccc(CN3CCOCC3)cc2)n1,max response,CRL-7250,4.11%
same,outcome,HaCat,inactive; activator
COC1CCC(C(=O)c2ccc3nc4c(cc3c2)CCCO4)CC1 (stereo unspecified),outcome,CRL-7250,inactive
same,outcome,HaCat,inactive
CCCCN(CCCC)CC(O)c1cc(Cl)cc2c1-c1ccc(Cl)cc1C2=Cc1ccc(Cl)cc1 (stereo unspecified),max response,CRL-7250,-1.5%
same,outcome,HaCat,inactive
Cc1ccc(C2=Nc3ccc(Cl)cc3OC2)cc1,outcome,CRL-7250,inactive
same,outcome,HaCat,inactive
CN1[C@H]2CC[C@H]1CC(OC(=O)c1c[nH]c3ccccc13)C2 (stereo partly specified),max response,CRL-7250,-1.18%
same,outcome,HaCat,inactive
O=C(c1ccc(F)c(F)c1Nc1ccc(I)cc1F)N1CC(O)([C@H]2CCCCN2)C1,Potency,CRL-7250,2960 nM (active)
same,Potency,HaCat,7430 nM (active)
O=C(O)c1nc(=O)[nH]c(=O)[nH]1,outcome,FAB9,inactive
same,Potency,GB4,inactive
same,Potency,HB3,inactive
same,Potency,ICS,inactive
same,outcome,JCK,inactive
same,Potency,N140,inactive
same,Potency,P93_24,inactive
same,Potency,P94_40,inactive
same,Potency,PAD,inactive
same,outcome,PC15,inactive
same,Potency,PC26,inactive
same,outcome,PC49,inactive
same,Potency,SC27B,inactive
same,Potency,TAB109,inactive
same,Potency,TAB113,inactive
same,Potency,TAB165,inactive
same,Potency,W2,inactive
same,max response,CRL-7250,1.07%
same,max response,HEK293,-17.5%
same,max response,HaCat,1.83%
CN1CCN2c3ncccc3Cc3ccccc3C2C1 (stereo unspecified),outcome,FAB9,inactive
same,Potency,HB3,inactive
same,Potency,ICS,11200 nM (active)
same,outcome,JCK,inactive
same,Potency,P94_40,inactive
same,outcome,PC15,inactive
same,outcome,PC49,inactive
same,Potency,SC27B,inactive
same,Potency,TAB109,inactive
same,Potency,TAB113,inactive
same,Potency,TAB165,inactive
same,max response,CRL-7250,-0.363%
same,max response,HEK293,-5%
same,max response,HaCat,-6.78%
CN(C)c1ccc(-c2nc3ncc(Cl)c(N4CCN(CC(=O)Nc5nccs5)CC4)c3[nH]2)cc1,max response,CRL-7250,-24%
same,outcome,HaCat,inactive
Cc1cc(CS(=O)(=O)c2ccccc2)cc(OCc2ccc(CN3CCC[C@H]3CO)cc2)c1,Potency,CRL-7250,1320 nM (active)
same,Potency,HaCat,1480 nM (active)
c1ccc(-c2oc3ncnc(NC[C@@H]4CCCO4)c3c2-c2ccccc2)cc1,max response,CRL-7250,-6.45%
same,max response,HaCat,-3.81%
N#CC(c1ccc(Cl)cc1)c1c(Cl)cc(-n2ncc(=O)[nH]c2=O)cc1Cl (stereo unspecified),outcome,FAB9,inactive
same,Potency,GB4,inactive
same,Potency,HB3,inactive
same,outcome,JCK,inactive
same,Potency,N140,inactive
same,Potency,P93_24,inactive
same,Potency,P94_40,inactive
same,Potency,PAD,inactive
same,outcome,PC15,inactive
same,Potency,PC26,inactive
same,outcome,PC49,inactive
same,Potency,SC27B,inactive
same,Potency,TAB109,inactive
same,Potency,TAB113,inactive
same,Potency,TAB165,inactive
same,Potency,W2,inactive
same,max response,CRL-7250,-3.43%
same,max response,HEK293,-4.97%
same,outcome,HaCat,inactive
CCC(=C(CC)c1ccc(O)cc1)c1ccc(O)cc1,max response,CRL-7250,2.3%
same,outcome,HaCat,inactive
N#Cc1c(N(CC(=O)O)CC(=O)O)sc(C(=O)O)c1CC(=O)O,outcome,FAB9,inactive
same,Potency,GB4,inactive
same,Potency,HB3,inactive
same,Potency,ICS,inactive
same,outcome,JCK,inactive
same,Potency,N140,inactive
same,Potency,P93_24,inactive
same,Potency,P94_40,inactive
same,Potency,PAD,inactive
same,outcome,PC15,inactive
same,Potency,PC26,inactive
same,outcome,PC49,inactive
same,Potency,SC27B,inactive
same,Potency,TAB109,inactive
same,Potency,TAB113,inactive
same,Potency,TAB165,inactive
same,Potency,W2,inactive
same,outcome,CRL-7250,inactive
same,outcome,HEK293,inactive
same,outcome,HaCat,inactive
